Laboratory results: PubChem BioAssay (NCI)
The panel holds about 83,000 compounds, 20% with a hit somewhere; the sample as a whole holds those more often.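 For each line, cells grew in 96-well plates with the test compound present at a single concentration for 48 hours.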 Activity calls are given as the source filed them. How the source made its calls: active means growth percent below 10; inactive means the rest.

Each molecule was assayed on HL-60(TB) leukemia (assay: NCI-60 one-dose screen, 48 h (100 = growth as untreated, 0 = no growth, -100 = all killed)). Settings: 10 µM unless noted.

Structure (SMILES) | growth
CC(C)(C)c1nc(-c2ccc(O)c(O)c2)cs1 | -5.29% (active)
O=C1Nc2ccccc2/C1=C/C(=O)c1ccc(N2CCOCC2)cc1 | 49.8% (inactive)
COc1c(C)c(C)c(OC)c2c1[nH]c(=O)c1c3cccnc3cn21 | 112% (inactive)
